# From PubChem BioAssay (NCI)
# The panel holds about 83,000 compounds, 20% with a hit somewhere; the sample as a whole holds those more often.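 Single-concentration screen, 48 h exposure, 96-well plates. Endpoint: percent growth. Below 10 = active.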 Unmarked numbers belong to inactive results. Activity calls are given as the source filed them.
# Columns and labels:
# Test in all cases: NCI-60 one-dose screen, 48 h (100 = growth as untreated, 0 = no growth, -100 = all killed)
# SR leukemia = conditions: 10 µM unless noted
# RPMI-8226 leukemia = conditions: 10 µM unless noted
# OVCAR-8 ovarian = conditions: 10 µM unless noted
# OVCAR-5 ovarian = conditions: 10 µM unless noted
# OVCAR-4 ovarian = conditions: 10 µM unless noted
# SK-OV-3 ovarian = conditions: 10 µM unless noted
# IGROV1 ovarian = conditions: 10 µM unless noted
# OVCAR-3 ovarian = conditions: 10 µM unless noted
# HS 578T breast = conditions: 10 µM
# NCI/ADR-RES ovarian = conditions: 10 µM unless noted
SMILES,growth (SR leukemia),growth (RPMI-8226 leukemia),growth (OVCAR-8 ovarian),growth (OVCAR-5 ovarian),growth (OVCAR-4 ovarian),growth (SK-OV-3 ovarian),growth (IGROV1 ovarian),growth (OVCAR-3 ovarian),growth (HS 578T breast),growth (NCI/ADR-RES ovarian)
Clc1nc(Cl)c2ncn(C/C=C\Cn3cnc4c(Cl)nc(Cl)nc43)c2n1,-48.2% (active),-61.2% (active),-57.4% (active),-9.17% (active),-89.2% (active),32.8%,-82.3% (active),-97% (active),-41.5% (active),30.1%
Nc1c(Cl)cccc1[N+](=O)[O-],104%,100%,102%,102%,111%,108%,112%,111%,87.8%,102%
N#CC1(C#N)C(c2cccs2)NC(c2cccs2)C1(C#N)C#N (stereo not given),110%,107%,101%,109%,92.7%,99.1%,101%,98.1%,104%,97.6%
COc1ccc2c(CCCCC(c3ccccc3)c3ccccc3)c3[n+](cc2c1OC)CCc1cc2c(cc1-3)OCO2,-35.8% (active),-33% (active),-54.8% (active),-13.4% (active),-80.2% (active),-9.34% (active),-52.1% (active),-89.6% (active),-20.1% (active),68.5%
COC(=O)CCCNc1c(-c2c(O)c(O)cc3c(O)c(-c4c(C)cc5c(-c6nc7ccccn7c6NCCCC(=O)OC)c(O)c(O)cc5c4O)c(C)cc23)nc2ccccn12,24.3%,22.5%,51.4%,119%,98.6%,50.5%,34.8%,64.6%,34.5%,100%
CNC(=O)c1cc(Oc2cccc3nc(Nc4ccc(Oc5ccccc5)cc4)ccc23)ccn1,30.2%,47.9%,75.8%,83.4%,52.1%,87.1%,92.4%,72.7%,81.9%,72.6%
Clc1ccc(Nc2nccc(Nc3ccc4[nH]ncc4c3)n2)cc1,2.66% (active),18.3%,22.1%,64.9%,49.3%,88.4%,46.9%,52.1%,61.5%,38.9%
Cc1cc(C(O)CN(C)C)cc2c1ccc1cc(C(C)C)ccc12 (stereo not given),-19.6% (active),-22.6% (active),-46.5% (active),49.5%,-2.02% (active),83.7%,-64.4% (active),64.7%,-0.73% (active),59.8%
Cc1cc(N(CCNc2ccnc3cc(Cl)ccc23)Cc2cccs2)nc(Cl)n1,-22.9% (active),-23.2% (active),11.5%,12.8%,-51.3% (active),-48.8% (active),-1.29% (active),-77.4% (active),-5.93% (active),-2.82% (active)
COc1cnc2c(c1)C(=O)c1c-2n(CCCNC2=NCCS2)c(=O)c2cc(Cl)ccc12,2.52% (active),-31.2% (active),-25.1% (active),4.29% (active),49.5%,20.9%,-57% (active),-67.9% (active),85.8%,-14.5% (active)
Cc1ccc(N)cc1CN1C(=O)c2ccccc2C1=O,87.4%,99.3%,101%,104%,110%,94.2%,105%,117%,106%,107%
COc1ccc(-c2nocc2-c2cc(OC)c(OC)c(OC)c2)cc1,23.6%,30.7%,28.4%,51%,45.7%,22.5%,46.6%,-10.9% (active),27.4%,-19.5% (active)
Cc1cc(N(CCNc2ccnc3cc(Cl)ccc23)Cc2ccc3c(c2)OCO3)nc(N2CCN(C)CC2)n1,-33.4% (active),-42.3% (active),20.3%,97.2%,36%,67.4%,51.7%,26.5%,34.4%,40.9%
NS(=O)(=O)c1ccc(CCN2C(=O)/C(=C\c3ccc(Cl)cc3)C=C2c2ccc3ccccc3c2)cc1,83.3%,89.6%,83.7%,89.5%,95.3%,84%,94.2%,104%,101%,95.3%
CCc1nc2cc(F)c(/C=C/C(=O)NO)cc2c(=O)n1CCc1ccccc1,15.1%,11%,11.6%,23.6%,15.4%,1.17% (active),32.2%,7.99% (active),43.3%,2.43% (active)
CN(C)CCn1c(=O)c2c3cc4c(cc3n(CCN(C)C)c2c2ccc(Cl)cc21)OCO4,-13.5% (active),44.7%,31.7%,81.4%,61.3%,41.3%,38.4%,83.5%,84.7%,31.4%
Cc1cc(N2CCCC2)nc(N(CCCNc2ccnc3cc(Cl)ccc23)Cc2ccc3c(c2)OCO3)n1,-36% (active),-31.2% (active),-2.12% (active),-3.2% (active),13.5%,53.5%,-7.14% (active),-32.8% (active),-32.2% (active),1.74% (active)
CCCCn1c(C)nc2cc(Nc3nc(N4CCCCC4)nc4nc[nH]c34)ccc21,31.2%,40.3%,30.1%,50.1%,19%,66.5%,30.8%,37.7%,43.8%,35%
COc1ccc2nc3cc(Cl)ccc3c(Nc3ccc(N(C)C)cc3)c2c1,1.55% (active),27.2%,90.5%,110%,88.7%,85.7%,97%,95.9%,109%,87.1%
OCCNC(=S)Nc1ccc(-c2nc(N3C[C@H]4CC[C@@H](C3)O4)c3cccn3n2)cc1,11.1%,5.44% (active),-7.06% (active),-4.85% (active),-7.17% (active),-33.7% (active),-19.9% (active),-4.31% (active),-28.6% (active),3.87% (active)
N#Cc1c(-c2ccc(C(F)(F)F)cc2)cc(NCC2CCS(=O)(=O)CC2)n2c1nc1ccccc12,79.9%,80.9%,93.3%,103%,85.4%,83.3%,85.6%,97.9%,81.3%,103%
O=C(Cn1ccnc1)Nc1ccc(-c2nc3ccccc3s2)cc1,36.5%,52%,80.3%,104%,34.8%,87.8%,68.9%,62.2%,86.9%,88.2%
COc1cc(C(=O)NNC(=O)c2ccc(NC(=O)CCl)cc2)cc(OC)c1OC,45.8%,97.8%,82.2%,170%,88.4%,99.1%,75.1%,62.4%,90.5%,102%
CCCCCCCC(=O)SCC/C=C/[C@@H]1CC(=O)NCc2nc(co2)C2=N[C@@](C)(CS2)C(=O)N[C@@H](C(C)C)C(=O)O1,10.7%,3.09% (active),0.95% (active),-5.93% (active),12.2%,-12.7% (active),-23.2% (active),-45.6% (active),4.63% (active),5.57% (active)
COc1cc2nc(Nc3cccc(Cl)c3)nc(N)c2cc1OC,67.4%,35.7%,87.4%,111%,72.7%,114%,64.5%,89.2%,109%,74.1%
CC1(/C=N/NC(N)=S)NC(=O)NC1=O (stereo not given),94.8%,104%,97.7%,102%,109%,86.9%,111%,109%,97%,111%
COc1cnc2c(c1)C(=O)c1c-2n(CCCN2CCC(O)CC2)c(=O)c2cc(Cl)ccc12,-16.9% (active),8.25% (active),46.1%,101%,70%,27.8%,55.6%,80.9%,86.7%,28.3%
